High-throughput results deposited in PubChem by National Center for Advancing Translational Sciences (NCATS).
JMJD2A Tudor inh: blocks the human JMJD2A Tudor domain | AlphaScreen JMJD2A-Tudor / H3K4me3 peptide binding | Potency, µM (top dose mostly 114 µM), for the others: at the top dose activity change, negative = inhibition, usual class: inhibitors | 4.4% of 390,000 active | AID 504339; also: % is scaled to controls: 0 for no effect and ±100 for the full control effect; nearly all actives have a fitted effect of over 50% in size
Target sequence (O75164 whole entry, looked up, the tested form may be a part): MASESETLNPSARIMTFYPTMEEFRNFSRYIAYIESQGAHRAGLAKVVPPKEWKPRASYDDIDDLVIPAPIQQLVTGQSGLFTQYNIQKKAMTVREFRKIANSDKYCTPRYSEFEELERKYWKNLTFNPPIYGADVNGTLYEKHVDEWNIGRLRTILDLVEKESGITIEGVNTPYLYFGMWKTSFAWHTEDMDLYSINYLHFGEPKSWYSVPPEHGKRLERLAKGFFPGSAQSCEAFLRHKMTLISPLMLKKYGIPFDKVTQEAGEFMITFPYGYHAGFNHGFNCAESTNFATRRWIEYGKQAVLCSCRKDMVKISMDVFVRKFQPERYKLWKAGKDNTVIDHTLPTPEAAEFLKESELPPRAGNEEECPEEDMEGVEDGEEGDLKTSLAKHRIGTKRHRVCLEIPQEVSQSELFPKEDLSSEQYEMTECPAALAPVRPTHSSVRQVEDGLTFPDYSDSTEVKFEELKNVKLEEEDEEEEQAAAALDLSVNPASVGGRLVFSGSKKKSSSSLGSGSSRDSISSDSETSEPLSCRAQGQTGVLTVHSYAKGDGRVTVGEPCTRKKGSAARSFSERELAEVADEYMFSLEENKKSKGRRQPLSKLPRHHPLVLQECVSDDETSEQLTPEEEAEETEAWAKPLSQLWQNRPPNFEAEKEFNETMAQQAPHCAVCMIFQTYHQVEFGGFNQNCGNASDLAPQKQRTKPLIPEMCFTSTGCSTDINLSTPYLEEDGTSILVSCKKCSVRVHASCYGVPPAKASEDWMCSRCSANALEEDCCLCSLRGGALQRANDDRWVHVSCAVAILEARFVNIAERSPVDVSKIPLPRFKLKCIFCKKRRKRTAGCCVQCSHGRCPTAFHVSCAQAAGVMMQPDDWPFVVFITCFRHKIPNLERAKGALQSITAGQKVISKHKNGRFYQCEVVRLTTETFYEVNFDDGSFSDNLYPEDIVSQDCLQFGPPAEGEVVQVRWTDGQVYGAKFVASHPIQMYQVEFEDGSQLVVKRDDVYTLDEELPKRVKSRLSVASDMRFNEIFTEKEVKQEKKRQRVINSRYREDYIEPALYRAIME
BAZ2B inh: BAZ2B (human) inhibition; 4.4% of 360,000 active; Q9UIF8; AlphaScreen BAZ2B-H3K14Ac peptide displacement; Potency, µM (highest dose often 114 µM), for the others: at the top dose activity change, negative = inhibition, hits mostly inhibitors; AID 504333; also: % is scaled to controls: 0 for no effect and ±100 for the full control effect; nearly all actives have a fitted effect of over 60% in size
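Complex of BAZ2B and biotin-H3K14Ac (50 nM apiece) forms over 30 min at RT, then faces library compounds up to 110 uM for another 30 min; AlphaScreen beads added, 20 min dark incubation, luminescence read.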
HP1b binding inh: blocks HP1-beta chromodomain binding to methylated histone tails; AlphaScreen HP1-beta / biotin-H3K9me3 peptide binding; Potency, µM (titrated, usually from 114 µM), without a hit: at the top dose activity change, negative = inhibition, most hits filed as inhibitors; 0.56% of 390,000 active; also: nearly all actives have a fitted effect of over 70% in size
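AlphaScreen: HP1-beta (50 nM) preformed 30 min with biotin-H3(1-18)K9me3 peptide (50 nM) in PBS pH 7.4, 0.01% Tween-20. Compound added for 30 min at RT, then streptavidin donor/nickel chelate acceptor beads (10 ug/mL) for 30 min.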
G9a inh: blocks human histone lysine methyltransferase G9a | Q96KQ7 | G9a H3K9 monomethylation, AlphaScreen, 2 h | Potency, µM (highest dose often 102 µM), inactives show at the highest dose activity, negative = inhibition, most hits filed as inhibitors | 8.8% of 350,000 active | AID 504332; also: % is scaled to controls: 0 for no effect and ±100 for the full control effect; nearly all actives have a fitted effect of over 75% in size
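Readings reflect AlphaScreen signal from monomethyl-H3K9 antibody detection. HMT at 20 nM; substrate b-H3K9 500 nM; cofactor SAM 20 uM; 2 h RT reaction; compounds tested as titrations in qHTS with 15 min preincubation.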
L3MBTL1 block: L3MBTL1 (human) inhibition | AlphaScreen L3MBTL1–H3K9me1 peptide binding | Potency, µM (series often up to 57.1 µM), for inactives: top-dose activity, negative = inhibition, most hits filed as inhibitors | Q9Y468 | 0.66% of 230,000 active | AID 485360; also: % is scaled to controls: 0 for no effect and ±100 for the full control effect; nearly all actives have a fitted effect of over 60% in size
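L3MBTL1 (50 nM) pre-complexed 30 min with biotinylated H3(1-15)K9me1 peptide (75 nM), then compounds added for 30 min at room temperature; AlphaScreen streptavidin donor/nickel chelate acceptor beads (10 ug/mL final) read after 30 min dark incubation.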
* = called active by the depositor; ? = inconclusive; / = not tested or not shown; ! = not confirmed by another sample; [ ] = dose if it differs, or a comment. A selection: hits, their analogues and other compounds. The true share with any hit is near 11%. Calls follow the shape of the dose curve; as a rule, active = well fitted inhibition curve with a large enough effect; inconclusive = small, poorly fitted or top-dose-only effect; inactive = no such curve, though single readings can be large or run the other way. Potency is read from the fitted curve at half-maximal effect.

SMILES | JMJD2A Tudor inh | BAZ2B inh | HP1b binding inh | G9a inh | L3MBTL1 block
c1ccc(CCNCCOc2ccccc2)cc1 | 2.8µM* | ? | -21% | 10µM* | -4%
CSc1nsc(SC)c1C(=O)NCCNS(=O)(=O)c1ccc(C)cc1 | -11% | 50µM* | 30% | 2.8µM* | 7%[11.4 µM]
O=C(O)CC12CC3CC(C1)CC(n1ncc(NCC4CCCO4)c(Cl)c1=O)(C3)C2 (stereo unspecified) | -17% | -13% | 28% | 56µM* | 1%
COc1ccc(/C=C/C(=O)N2CCC(c3nc4ccccc4o3)CC2)cc1 | -26% | -28% | 10% | -7%[59 µM] | /
COc1ccc(C(=O)N/N=C/c2ccc(OC)c(COc3c(F)c(F)cc(F)c3F)c2)cc1 | -14% | ? | 44% | ? | /
COC(=O)c1ccccc1NC(=O)Cn1nc(C)c2nn(-c3ccc(Cl)cc3)c(C)c2c1=O | -15% | 3% | 14%[57 µM] | 4%[59 µM] | /
COC(=O)C(C(C)=O)C1=C/C(=N\S(=O)(=O)c2ccc(C)cc2)c2ccccc2C1=O (stereo unspecified) | -23% | -10% | -20% | 45µM* | /
O=S(=O)(O)c1nc2ccccc2n1CCOc1ccccc1 | -26% | -33% | 21% | 50µM* | -3%
N#C/C(=C\c1ccc(O)c(O)c1)C(=O)Nc1ccccc1 | ? | 13µM* | ? | 7.1µM* | -21%
CCOc1ccc(NC(=O)C2CCCN(S(=O)(=O)c3cccc4nonc34)C2)cc1 (stereo unspecified) | -16% | -12% | 6% | 4%[59 µM] | /
O=C(CC(=O)Nc1nc(C23CC4CC(CC(C4)C2)C3)cs1)NCCO | -29% | -20% | -15% | -7%[59 µM] | -12%
Fc1ccc(N2CCN(Cc3cn[nH]c3-c3ccccc3)CC2)cc1 | -35% | -25% | -17% | 71µM* | ?
[N-]=[N+]=CC(=O)CCCN1C(=O)c2ccccc2C1=O | -5%[57.1 µM] | 12% | 18% | 6%[59 µM] | -3%
NS(=O)(=O)c1ccc(NC(=S)NCc2cccs2)cc1 | -11%[11.4 µM] | -17% | -15% | 35µM* | 10%
COCCn1c(SCC(=O)Nc2cccnc2Cl)nc2cc(Cl)ccc2c1=O | -6% | 6% | 24% | -28%[2.33 µM] | -6%
CCOc1cc(C(=O)OC(C(=O)NC(=O)NC)c2ccccc2)ccc1OCC(=O)N1CCOCC1 (stereo unspecified) | -5% | / | 13% | / | 1%
O=[N+]([O-])c1ccc(CN2CCCCCC2)s1 | 20µM* | 40µM* | 3.2µM* | 10µM* | ?
CC(C)(C)c1ccccc1Nc1nc(C#N)nc(NC2CCCC2)n1 | -17% | / | / | / | /
Cc1ccc(S(=O)(=O)CCN2CCN(c3ccccc3)CC2)cc1 | 1% | 0% | 13% | 1% | /
COc1ccc(C(=O)Nc2cc(C(=O)c3ccccc3)c(C)oc2=O)cc1 | ? | ? | ? | 8.9µM* | 0%
CCN(CC)CCCNc1cc(-c2ccccc2)nc(C)n1 | 0% | -17% | 49% | 1%[59 µM] | /
Cc1cccc(NC(=O)c2sc3nc(-c4ccccc4)cn3c2C)c1C | -23% | -4% | 21%[57 µM] | 21%[59 µM] | /
COCCNC(=O)CSc1nnc2[nH]c(=O)cc(C)n12 | -6% | 2% | 37% | -8%[59 µM] | /
O=C(Nc1c(C(=O)O)oc2ccccc12)c1ccc(C(F)(F)F)cc1 | -10% | -4% | 36% | -3%[59 µM] | /
Cc1cc(C)cc(NC(=S)/C(=C(\[O-])c2ccc(Cl)s2)[n+]2cccc(C)c2)c1 | 50µM* | 40µM* | ? | 45µM* | ?
SMILES | JMJD2A Tudor inh | BAZ2B inh | HP1b binding inh | G9a inh | L3MBTL1 block
c1cncc(-c2nc(NCCCn3ccnc3)c3ccccc3n2)c1 | 20µM* | 10µM* | 21% | -25% | /
CCOc1ccc(NS(=O)(=O)c2c(C)nc3sc(C)c(C)n3c2=O)cc1 | -33% | -26% | 1% | -31%[59 µM] | /
CC(C)NC(=O)NC(=O)CSc1ccc(S(=O)(=O)N2CCOCC2)cn1 | 10% | 34% | 22% | 45µM* | 3%
COc1ccc(N2CCN(C(=O)CSc3nnc4c(C)cc5cc(C)ccc5n34)CC2)cc1 | -19% | ? | -28% | 45µM* | -7%
CC(=O)N1CC=CC1(C)C(=O)NCc1cc(F)cc(C(F)(F)F)c1 (stereo unspecified) | 0% | -5% | 56% | 40µM* | 0%
O=C(Nc1ccc([N+](=O)[O-])cc1Cl)c1cc(Cl)ccc1O | ? | -3% | 11% | 7.9µM*! | -4%
Clc1cccc(-n2ncc3c(NCCCn4ccnc4)ncnc32)c1 | ? | 28µM* | 27% | -11%[59 µM] | /
Cn1c(=O)c2[nH]c(SCCN3CCOCC3)nc2n(C)c1=S | 16µM* | / | 5%[57 µM] | / | /
C=CCn1cnc2c(sc3nc(C)cc(C)c32)c1=O | -17% | -1% | 42% | -9% | 0%
CC1=NN(C(=O)c2ccccc2F)C(O)(c2ccc(Cl)cc2)C1 (stereo unspecified) | -33% | 50µM* | 25% | 3% | -15%
O=C(Cn1c(SCCOc2ccc(Cl)cc2)nc2ccccc21)N1CCCCC1 | -5% | -10% | 50% | -12%[59 µM] | /
CCOc1ccc(S(=O)(=O)NCCC(=O)NC2CCCCC2)cc1 | 0% | 15% | 12% | 20%[0.501 µM] | 0%
CNCCC(Oc1ccccc1C)c1ccccc1 (stereo unspecified) | / | / | / | 21µM*! | /
O=C1CCCCC2CCCCN12 (stereo unspecified) | / | / | / | 36%[135 µM] | /
Cc1nnc(Nc2ccc(C(=O)O)cc2)[nH]c1=O | 0% | -4% | 15% | 3% | 10%
CCCCSc1nnc2c(n1)OC(C(=O)c1ccccc1)Nc1ccccc1-2 (stereo unspecified) | / | ? | / | 7.1µM* | /
COc1ccccc1CCNC(=O)CCCn1c(=O)c2cccn2c2cccnc21 | -6% | -2% | 35% | -3%[59 µM] | /
CCC1OC(=O)C[C@H](O)C(C)[C@@H](O[C@@H]2OC(C)C(O)C(N(C)C)C2O)C(CCN2CC(C)CC(C)C2)CC(C)C(=O)/C=C/C(C)=C\[C@@H]1COC1OC(C)C(O)C(OC)C1OC (stereo partly specified) | / | / | / | -48%[2.33 µM] | /
Cc1ccccc1-c1nc(CN2CCC(C(=O)NCc3ccccc3Cl)CC2)c(C)o1 | -17% | ? | 19% | -25%[59 µM] | /
COCCN(C(=O)COC(=O)c1ccccc1NCc1ccco1)c1c(N)n(Cc2ccccc2)c(=O)[nH]c1=O | -16% | -30% | 22% | 79µM* | -7%
Cc1cccc(CN2C(=O)c3ccccc3S(=O)(=O)c3ccc(C(=O)NCCC4=CCCCC4)cc32)c1 | -14% | -14% | 18% | 6%[59 µM] | /
